Source: PubChem
This is a sample that favours compounds with a hit; in the whole collection about 3.5% have one here.
MITF inh – inhibitors of human MITF; 0.91% of 650,000 active; AID 1259374; inhibition, % at 2.6 µM; AlphaScreen MITF homodimerization, bead proximity signal; O75030; in the data active = inhibition above about 50%;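 note: 0% = vehicle wells with protein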
FBW7 act – activators of human E3 ligase FBW7; 0.13% of 650,000 active; AlphaScreen FBW7–phospho-cyclin E peptide binding, activator screen; AID 1259310; normalized activity (activation), % at 26.1 µM; in the data active = normalized activity above about 1.9%;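 note: purified mutant Fbw7 with reduced substrate affinity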
GPR151 ag – human GPR151 activation; activation, % at 11.2 µM; Q8TDV0; PathHunter beta-arrestin GPR151 cells, luminescence; 1% of 650,000 active; in the data active = activation above about 4.9%;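 note: 0% = median of compound wells and 100% = cells with positive control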
TEAD-YAP block – TEAD-YAP interaction inhibition. 1.4% of 640,000 active. HEK-TIYL cells, TEAD-Gal4/YAP UAS-luciferase luminescence. inhibition, % at 9.12 µM; in the data active = inhibition above about 32%;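 note: 0% = median of test compound wells and 100% = reference inhibitor wells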
The depositor's hits bear a star; ! = not confirmed by another sample.

SMILES	MITF inh	FBW7 act	GPR151 ag	TEAD-YAP block
Cc1cccc(C(=O)Oc2ccc(C)c(C)c2)c1	-22	0	1	2
CC(CC(=O)Nc1cc([N+](=O)[O-])ccc1F)c1ccccc1 (centres undefined)	0	0	0	38*
CCN(CC)c1nc(Nc2ccc(N3CCOCC3)cc2)nc(Nc2nc3ccccc3n2C)n1	-1	0	-1	22
CCOC(=O)N1CCN(S(=O)(=O)c2ccc(C(=O)Nc3nc4ccc(Cl)cc4s3)cc2)CC1	10	0	0	-3
COc1ccccc1CCNC1CC(=O)N(c2ccc(-c3nc4ccc(C)cc4s3)cc2)C1=O (centres undefined)	-3	0	-2	-2
COc1cc(Nc2nc(Nc3ccc(NC(C)=O)cc3)c3ncn(-c4ccccc4)c3n2)cc(OC)c1OC	-9	0	-2	39*
Nc1c(N2CCCC2)cc(O)c2c1C(=O)c1ccccc1C2=O	77*	0	-2	-55
COc1c(O)ccc(/C=N/NC(=O)COc2ccccc2C)c1[N+](=O)[O-]	-5	0	3	-8
CCC(C(=O)NCc1ccccc1C)n1c2ccccc2c2nc(=O)cc(C)n21 (centres undefined)	1	0	-1	0
O=C(Nc1ccc(S(=O)(=O)C(F)F)cc1)c1cc(F)c(F)c(F)c1F	8	0	0	37*
O=C(O)/C=C/C(=O)Nc1ccc(Oc2ccc(Oc3ccc(NC(=O)/C=C/C(=O)O)cc3)cc2)cc1	-3	0	1	39*
CCN(CC)S(=O)(=O)c1ccc(Oc2ccc(Br)cc2)c(N)c1	4	0	-1	3
CCCNC(=O)c1ccnc(Nc2ccncc2)c1	-4	0	4	1
O=C1CCCN1CCCNc1nc2ncnc(Nc3ccccc3)c2[nH]1	-10	0	-2	-4
Cc1ccccc1NC(=O)COc1ccccc1C=O	2	0	0	-13
Cc1cc(C)c2cc(C)c3nn(CCN(C)C)c(=O)n3c2c1	20	1	0	41*
c1ccc(Cc2nc(NCC3COc4ccccc4O3)c3c4c(sc3n2)CCCC4)cc1 (centres undefined)	9	0	1	-6
Cc1nc2ncnn2c(NC2CCCCC2)c1C	8	0	1	8
COc1ccc(-c2cnnc(NCCCn3ccnc3)n2)cc1	1	0	0	32*
C=CCc1cccc(Cl)c1OCCN1CCOCC1	-22	0	-1	-2
Cc1onc(-c2c(Cl)cccc2Cl)c1C(=O)N1CCN(c2cccc(C(F)(F)F)c2)CC1	16	0	1	54*
CSC(Nc1ccc(Br)cc1)=C(C#N)C#N	-1	0	1	38*
CCOc1cc(/C=C2\SC(=S)N(CCCC(=O)O)C2=O)ccc1O	13	0	0	82*
CC1(CCC(=O)N2CCC(n3nccc3NC(=O)CCOc3ccccc3)CC2)CC1	7	0	2	1
CCN1CCN(c2ncn(-c3ccc(Nc4nccc(-c5cncc(N6CCOCC6)c5)n4)cc3)n2)CC1	6	0	2	60*
SMILES	MITF inh	FBW7 act	GPR151 ag	TEAD-YAP block
COc1ccccc1N1C(=O)c2ccc(C(=O)Nc3cc([N+](=O)[O-])ccc3O)cc2C1=O	-23	2.1*	-1	8
Cc1ccnc(NC(c2cccnc2)c2ccc3ccc(C)nc3c2O)c1 (centres undefined)	-5	0	2	15
COc1cccc2cc(S(=O)(=O)c3ccc(F)cc3)c(=O)oc12	6	0	-1	-3
Cc1ccccc1NC(=O)COc1ccc(C(C)(C)C)cc1	5	0	-1	-10
Cc1c(Cl)cccc1S(=O)(=O)N1CCC(n2nnc3ccccc32)CC1	14	0	0	0
Oc1cc(O)c2c(c1)O[C@H](c1ccc(O)c(O)c1)[C@@H](O)C2	57*!	0	0	-7
COc1cc(C)c2c(c1)oc(=O)c1ccccc12	22	2.2*	3	-6
COc1ccc(C2=N/C(=C/c3ccc(SC)cc3)C(=O)O2)cc1OC	-1	0	-1	4
N#Cc1cc2cc3c(cc2nc1SCC(=O)NCCc1ccccc1)OCCO3	18	0	1	34*
CN1/C(=C/c2cccc[n+]2C)C=Cc2ccccc21	12	0	3	71*
Cc1cc(/C=C2\C(=O)NC(=O)N(Cc3ccco3)C2=O)c(C)n1C1CC1	62*	-1	-2	-4
CCCCN(CC)C(=O)c1ccc([N+](=O)[O-])cc1	11	0	-1	-1
Cc1ccc2oc(-c3cccc(N)c3C)nc2c1	-3	0	-10	43*
CC(C)(C)NC(=O)C1CCCN1C(=O)Nc1ccc(Cl)cc1 (centres undefined)	-9	0	0	1
COc1ccc(/C=C(/C#N)c2cccc([N+](=O)[O-])c2)c(OC)c1	15	0	-1	8
CCCc1oc2ccc(NS(=O)(=O)c3ccc(F)cc3)cc2c1C(=O)OCC	-4	0	1	9
COc1ccc(/C=C2/C(=O)ON=C2c2ccccc2)cc1OC	65*	-1	2	-26
Cc1[nH][nH]c(=O)c1C(c1ccc(-c2cccc([N+](=O)[O-])c2)o1)c1c(C)[nH][nH]c1=O	1	0	0	0
O=C(Nc1sc2c(c1C(=O)O)CCCCC2)c1ccccc1F	11	0	-8	56*
COc1ccc(C(Cc2cnccn2)Oc2nc(C)cc(C)n2)cc1 (centres undefined)	6	0	0	-12
CN(C)CCOc1cc(-c2cn[nH]c2)ccc1N	54*	-1	-2	0
C=CCn1c(SCC(=O)Nc2cccc(C)c2)nnc1-c1ccccc1O	6	0	1	13
O=[N+]([O-])c1cccc(-c2csc(N/N=C\c3ccccn3)n2)c1	9	-1	0	-24
O=c1c(CN2CCN(c3cccc(C(F)(F)F)c3)CC2)coc2ccccc12	35	0	0	62*
Oc1cccc(C=Nc2ccc(Br)cc2)c1O	-14	0	3	-6
SMILES	MITF inh	FBW7 act	GPR151 ag	TEAD-YAP block
CC(=O)Nc1ccc(-n2c(C)cc(C=C3C(=O)N(C)C(=O)N(C)C3=O)c2C)cc1	-1	-1	1	1
Cc1cccc(-n2ncc3c(NC4CCCCCC4)ncnc32)c1	4	0	1	47*
COc1ccc(-c2cn(-c3ccccc3)c3[n+]2CCS3)cc1	9	0	0	32*
CCOC(=O)C1=C(C)NC(C)=C(C(=O)OCC)C1c1ccc(OC(=O)c2oc3ccccc3c2C)cc1	-6	0	0	-4
O=C1OC(c2ccc(-c3ccccc3)cc2)=N/C1=C\c1ccc(Cl)cc1	7	0	-1	-5
Cc1nc(NCc2ccccc2)nc(NCc2ccccc2)c1[N+](=O)[O-]	5	0	0	-12
Cc1cc(=O)oc2cc(OCc3ccc(C(=O)NNC(=O)c4ccccc4)cc3)ccc12	6	0	-1	1
OC1CCC(Nc2nccn3c(-c4ccsc4)cnc23)CC1 (centres undefined)	13	2.1*	-1	-9
N=c1oc2ccc([N+](=O)[O-])cc2cc1C(=O)Nc1ccc(Br)cc1	12	1	1	-11
